Screens (PubChem)
Pf apPOL inh: Pf-apPOL DNA polymerase inhibition; Recombinant Pf-apPOL, molecular beacon fluorescence, 1.5 h; inhibition, % at 10 µM; 210,000 tested, 0.25% active; AID 1794808
mHTT-CaM PPI inh: mHTT-calmodulin interaction abrogation; P42858; AlphaScreen His-mHTT/GST-CaM binding, luminescence; inhibition, % at 15 µM; 190,000 tested, 3.6% active; AID 1671202;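 note: 0% = both proteins with DMSO and 100% = one protein alone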
Target sequence (P42858 whole entry, looked up, stated change not applied): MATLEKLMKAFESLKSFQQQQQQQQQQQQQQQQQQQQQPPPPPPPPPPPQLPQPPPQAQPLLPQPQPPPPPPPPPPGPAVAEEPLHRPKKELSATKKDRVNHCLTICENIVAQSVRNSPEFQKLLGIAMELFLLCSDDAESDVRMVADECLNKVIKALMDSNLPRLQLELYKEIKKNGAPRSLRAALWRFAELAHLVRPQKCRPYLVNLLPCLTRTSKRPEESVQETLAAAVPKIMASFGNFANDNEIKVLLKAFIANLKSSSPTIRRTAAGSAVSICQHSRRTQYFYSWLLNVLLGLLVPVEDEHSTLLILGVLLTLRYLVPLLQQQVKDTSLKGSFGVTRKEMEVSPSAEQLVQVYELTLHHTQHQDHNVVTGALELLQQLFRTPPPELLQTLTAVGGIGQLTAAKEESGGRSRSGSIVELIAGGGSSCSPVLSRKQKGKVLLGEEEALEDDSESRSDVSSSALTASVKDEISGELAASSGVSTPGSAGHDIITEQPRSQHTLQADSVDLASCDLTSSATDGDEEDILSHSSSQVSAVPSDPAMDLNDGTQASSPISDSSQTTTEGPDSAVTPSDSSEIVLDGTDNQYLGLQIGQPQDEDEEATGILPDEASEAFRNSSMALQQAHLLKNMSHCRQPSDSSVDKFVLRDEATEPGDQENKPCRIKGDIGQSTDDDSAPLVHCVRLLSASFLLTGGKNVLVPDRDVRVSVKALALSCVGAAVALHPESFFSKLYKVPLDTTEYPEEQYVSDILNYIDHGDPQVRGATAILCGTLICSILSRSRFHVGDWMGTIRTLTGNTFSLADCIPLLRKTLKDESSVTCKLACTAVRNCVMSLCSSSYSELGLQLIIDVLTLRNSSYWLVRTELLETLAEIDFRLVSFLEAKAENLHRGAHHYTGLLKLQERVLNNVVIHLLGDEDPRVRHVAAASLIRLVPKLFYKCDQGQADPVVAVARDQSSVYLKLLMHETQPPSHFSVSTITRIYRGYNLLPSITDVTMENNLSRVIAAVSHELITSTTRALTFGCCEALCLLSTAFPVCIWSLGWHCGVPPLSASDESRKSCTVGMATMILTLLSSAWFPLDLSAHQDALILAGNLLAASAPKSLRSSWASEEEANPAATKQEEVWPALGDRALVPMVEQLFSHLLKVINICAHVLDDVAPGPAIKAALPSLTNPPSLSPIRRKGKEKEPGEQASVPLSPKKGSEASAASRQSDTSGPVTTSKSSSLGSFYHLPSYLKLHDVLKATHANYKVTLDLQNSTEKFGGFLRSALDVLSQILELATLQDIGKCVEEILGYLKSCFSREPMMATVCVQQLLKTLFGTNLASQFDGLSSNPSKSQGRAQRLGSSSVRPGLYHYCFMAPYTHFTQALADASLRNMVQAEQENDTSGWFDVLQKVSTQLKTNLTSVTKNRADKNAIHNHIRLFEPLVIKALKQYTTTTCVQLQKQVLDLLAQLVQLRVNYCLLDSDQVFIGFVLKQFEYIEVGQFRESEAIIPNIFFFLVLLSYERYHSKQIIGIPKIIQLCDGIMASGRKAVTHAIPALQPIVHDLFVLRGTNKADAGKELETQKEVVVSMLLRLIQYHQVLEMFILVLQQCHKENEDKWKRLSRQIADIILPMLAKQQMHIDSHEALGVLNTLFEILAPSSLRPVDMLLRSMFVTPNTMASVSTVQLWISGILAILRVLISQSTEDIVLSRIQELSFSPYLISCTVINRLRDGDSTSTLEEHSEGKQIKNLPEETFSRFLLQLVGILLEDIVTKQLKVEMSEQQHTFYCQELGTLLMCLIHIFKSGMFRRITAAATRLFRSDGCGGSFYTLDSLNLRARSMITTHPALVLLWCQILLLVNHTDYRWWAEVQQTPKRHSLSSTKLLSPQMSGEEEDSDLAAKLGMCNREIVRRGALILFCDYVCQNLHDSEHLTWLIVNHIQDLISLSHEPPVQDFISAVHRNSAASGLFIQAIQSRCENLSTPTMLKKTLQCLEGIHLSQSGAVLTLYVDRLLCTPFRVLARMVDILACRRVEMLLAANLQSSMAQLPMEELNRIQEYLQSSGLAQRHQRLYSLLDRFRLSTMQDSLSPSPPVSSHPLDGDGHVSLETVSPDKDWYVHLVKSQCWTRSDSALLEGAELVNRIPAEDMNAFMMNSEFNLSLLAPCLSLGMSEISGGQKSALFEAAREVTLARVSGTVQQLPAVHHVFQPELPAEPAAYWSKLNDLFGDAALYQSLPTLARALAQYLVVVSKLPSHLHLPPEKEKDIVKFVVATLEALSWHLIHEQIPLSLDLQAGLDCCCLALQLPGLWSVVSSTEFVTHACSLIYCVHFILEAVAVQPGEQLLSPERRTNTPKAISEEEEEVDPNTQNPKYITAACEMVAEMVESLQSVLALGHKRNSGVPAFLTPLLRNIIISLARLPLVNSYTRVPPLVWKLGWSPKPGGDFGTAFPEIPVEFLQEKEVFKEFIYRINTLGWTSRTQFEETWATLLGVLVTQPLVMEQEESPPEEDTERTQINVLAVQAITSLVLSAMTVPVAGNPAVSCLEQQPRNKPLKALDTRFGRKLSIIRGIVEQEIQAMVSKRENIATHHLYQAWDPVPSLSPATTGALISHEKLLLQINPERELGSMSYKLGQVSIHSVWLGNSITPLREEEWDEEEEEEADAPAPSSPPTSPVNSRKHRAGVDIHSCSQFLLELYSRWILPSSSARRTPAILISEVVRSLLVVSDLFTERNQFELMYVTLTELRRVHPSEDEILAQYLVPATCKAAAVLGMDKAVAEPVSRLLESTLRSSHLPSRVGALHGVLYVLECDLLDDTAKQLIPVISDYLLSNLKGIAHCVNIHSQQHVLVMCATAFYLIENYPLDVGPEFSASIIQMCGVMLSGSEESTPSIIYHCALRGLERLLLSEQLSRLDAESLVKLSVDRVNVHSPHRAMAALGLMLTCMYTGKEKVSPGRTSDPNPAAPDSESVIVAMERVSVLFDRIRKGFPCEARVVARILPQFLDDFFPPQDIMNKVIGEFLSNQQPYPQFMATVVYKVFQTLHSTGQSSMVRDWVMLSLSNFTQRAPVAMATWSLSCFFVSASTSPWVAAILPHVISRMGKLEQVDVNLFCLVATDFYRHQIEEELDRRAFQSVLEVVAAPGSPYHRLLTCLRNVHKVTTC
The depositor's hits bear a star; nt = no result shown. Only a selection was taken, and hits are over-represented in it overall. Cut-off read from the data, not from the text of the source: active = inhibition above about 50%; inactive = the rest.

SMILES	Pf apPOL inh	mHTT-CaM PPI inh
CCCC(=O)c1cc2c(cc1[N+](=O)[O-])OCCO2	-4.9	1.1
CC1CCCN(Cc2c(O)ccc3c2OC(=Cc2ccccc2)C3=O)C1 (stereo not drawn)	-15.4	6.3
Cn1ccc2c(-c3ccccc3F)cc3c(c21)C1CCC3C1 (stereo not drawn)	-2.9	13.1
CCC(C)NC(=O)N1CCN(Cc2nc3cccnc3n2-c2cccc(C)c2)CC1 (stereo not drawn)	-6.9	-2.4
COC(=O)[C@H](CC(C)C)N(CCc1cn(Cc2ccccc2)nn1)S(=O)(=O)c1ccc(F)cc1Br	-4.5	15.9
O=C(Nc1nnc2ccccn12)c1cccc(C(F)(F)F)c1	-21.6	40.1
COC(=O)C1=C(C(=O)OC)SC2(S1)C(C(=O)OC)=C(C(=O)OC)SC1=C2c2cc(OC)ccc2NC1(C)C	nt	62.6*
Cc1ccsc1C(=O)N1CCCN(C2CCN(Cc3ccc(F)cc3)C2=O)CC1 (stereo not drawn)	8.3	64.1*
O=C(NN1CCOCC1)c1ccc(Br)cc1	56.3*	-6.7
O=C(CC(c1ccccc1)c1ccccc1)NCCn1nc(-c2ccco2)ccc1=O	32.5	69.4*
Cn1cc2c3c(cccc31)CN(C(=O)c1cccc(Cl)c1)CC2	-7.5	72.9*
COc1cc(CNc2cccc(F)c2)c([N+](=O)[O-])cc1OC	-2.1	60.7*
Cc1ccc2nc(-c3cc(N=Cc4cc([N+](=O)[O-])ccc4O)ccc3O)oc2c1	-11.8	16.0
COc1c(Cl)ccc(Cl)c1C(=O)Nc1ccc(C)cc1C	-1.2	-7.5
O=c1oc2ccc(Cl)cc2n1CNc1ccccc1F	63.1*	3.0
COCCNC(=O)Nc1nc(-c2ccc3c(c2)CCCC3)cs1	-3.9	13.2
C=C1CCN([C@@H](CC(C)C)C(=O)Nc2ccc(OC)cc2)S(=O)(=O)c2ccccc21	-4.1	0.9
O=C(Nc1ccc(O)c(-c2nc3ccccc3s2)c1)c1ccc([N+](=O)[O-])cc1	-0.2	-1.1
Cc1cc(C)c2oc(=O)n(C3CCN(C(=O)COc4ccccc4)CC3)c2c1	-3.0	72.9*
COc1ccc(-c2cc3ccc(OC(=O)C(C)C)cc3oc2=O)c(OC)c1	-0.9	78.4*
Cc1oc(C)c2c(=O)cc(-c3ccc4c(c3)OCO4)cc(O)c12	5.5	52.6*
COc1cc(CNCc2ccccc2[N+](=O)[O-])cc(OC)c1	-0.2	0.2
O=C(NCC1COC2(CCCC2)O1)c1cccc2ccccc12 (stereo not drawn)	-5.9	-10.8
Cc1cc(C(=O)Nc2ccc(NC(=O)c3ccccc3)cc2)ccc1[N+](=O)[O-]	7.1	-4.1
Cc1ccc(C)c(N2CCN(C(=O)COc3ccc(Cl)cc3)C(C)C2=O)c1 (stereo not drawn)	-1.8	24.9
SMILES	Pf apPOL inh	mHTT-CaM PPI inh
CCc1nnc2ccc(S(=O)(=O)Nc3ccc(Cl)cc3)cn12	-2.4	-5.0
CC1CN(c2cc(Oc3ccccc3F)ncn2)CCN1C(=O)C1CC1 (stereo not drawn)	-2.9	-0.9
CC(C)(C)c1ccc(C2=NC(C)(C)N(CC(=O)Nc3ccc4c(c3)OCCO4)C2=O)cc1	-4.8	22.5
CCc1ccc(NC(=O)CSc2nc3[nH]ncc3c(=O)n2-c2cccc(Cl)c2)cc1	-8.3	16.0
CC1C(c2ccc(N(C)C)cc2)NC(c2ccc(N(C)C)cc2)C(C)C1O (stereo not drawn)	-9.3	16.7
CCOCCCNC(=O)c1cn(CC)c2nc(C)ccc2c1=O	-3.6	1.0
CC(=O)Nc1ccc(S(=O)(=O)N2CCN(c3nc4ccccc4n3C)CC2)cc1	-9.1	2.6
COc1ccc(C(=O)Nc2nc3n(n2)C(c2ccccc2)C=C(c2ccccc2)N3)cc1 (stereo not drawn)	0.1	61.0*
CCOc1cc(C2C(C#N)=C(N)Oc3n[nH]c(-c4ccc5c(c4)OCO5)c32)ccc1O (stereo not drawn)	5.0	22.0
O=C1CCC(OCc2ccccc2)CCN1[C@H](CSc1ccccc1)Cc1ccccc1 (stereo partly drawn)	-3.6	52.8*
O=C(c1ccco1)N1CCCC2(C1)Nc1ccccc1NC2=NCc1ccccc1 (stereo not drawn)	-4.8	83.8*
Cc1ccc(NC(=O)N2CCC3(CC2)Nc2cc(F)ccc2-n2cccc23)cc1	-4.9	61.5*
O=C(O)CCC(=O)Nc1nc2n(n1)C(c1ccccc1)C=C(c1ccccc1)N2 (stereo not drawn)	0.1	18.0
CCOc1cc(/C=C2\C(=O)NN(c3cccc(Br)c3)C2=O)cc(Cl)c1OCC	-4.0	98.0*
O=C(Nc1ccc([N+](=O)[O-])cc1)C1C(c2ccccc2)C1(Cl)Cl (stereo not drawn)	-8.5	94.1*
COc1ccc(-c2ccc(CN3C(CC(C)C)C(=O)N(Cc4cn(Cc5ccco5)nn4)CCS3(=O)=O)cc2)cc1 (stereo not drawn)	-2.3	31.9
CCC(C(=O)Nc1ncc(S(=O)(=O)c2ccc([N+](=O)[O-])cc2)s1)c1ccccc1 (stereo not drawn)	-1.6	61.0*
CCN(c1cccc(C)c1)C(C(=O)Nc1ccc(OC)cc1)c1cc2c(cc1[N+](=O)[O-])OCO2 (stereo not drawn)	-6.3	24.0
CCCc1nnc(NC(=O)CSc2ccc(NC(=O)C3CC3)nn2)s1	1.6	-8.2
CCC(=O)N1CCc2c(nc3cc(-c4ccc(OC)cc4)[nH]n3c2=O)C1	-2.0	32.0
Cn1cc(CC(=O)Nc2ccc3cn[nH]c3c2)c2ccccc21	3.0	11.6
O=C(CSc1ccc(-c2cccnc2)nn1)Nc1ccc2c(c1)OCO2	3.5	-4.1
CC(=O)Nc1ccc2nc(-c3ccc(-c4nc5ccc(NC(C)=O)cc5[nH]4)cc3)[nH]c2c1	35.0	nt
COc1ccc(C2SCC(=O)N2CCc2ccc(OC)c(OC)c2)c(OC)c1 (stereo not drawn)	13.5	6.0
CCOc1ccc2nc(SCC(=O)NCC(=O)c3ccccc3)sc2c1	-0.4	1.6
SMILES	Pf apPOL inh	mHTT-CaM PPI inh
Cc1ccc(Cn2c(CN3CCC(C(=O)NCCN(C)C)CC3)cc3ccccc32)cc1	3.4	99.2*
Cn1ncc([N+](=O)[O-])c1/C=C/N1CCOCC1	2.1	-4.4
CCN(CC)CC(O)COCC12CC3CC(CC(C3)C1)C2 (stereo not drawn)	-0.6	-1.9
COc1ccccc1-n1ccnc(NC(=O)c2cccc(C)c2)c1=O	-2.0	0.7
Cn1cc2c3c(cccc31)CN(C(=O)Cc1ccc(Cl)cc1)CC2	-1.1	26.9
CCc1cc(C2CCCN2C(=O)Cc2ccccc2Cl)on1 (stereo not drawn)	-3.7	-6.7
O=C(Nc1nc2n(n1)C(c1ccccc1)C=C(c1ccc(Cl)cc1)N2)c1ccco1 (stereo not drawn)	0.5	49.0
Cc1ccc(C(=O)N/C(=C\c2ccco2)C(=O)N2CCN(c3ccccn3)CC2)cc1C	-4.9	70.0*
Cc1ccc(NC(=O)c2cc3cc(Br)ccc3oc2=O)c(Br)c1	85.0*	-2.0
COc1cc(/C=C2\C(=O)NN(c3ccc(I)cc3)C2=O)cc(OC)c1O	-3.1	61.0*
O=C(c1cccc(F)c1)N1CCCC(c2ccnc(-c3ccc(F)cc3)n2)C1 (stereo not drawn)	-5.3	53.6*
COc1cc(C)c(C)cc1S(=O)(=O)NCCc1csc(-c2ccc(F)cc2)n1	-8.9	52.7*
Cc1ccc(O)c(-c2cc(-c3ccccc3)n[nH]2)c1	-2.7	74.3*
CCC(CC)NC(=O)c1ccc2[nH]c3c(c2c1)CN(C(C)=O)CC3	1.2	-2.3
COc1ccc(C(=O)N2CCN(c3ccc([N+](=O)[O-])c(N4CCOCC4)c3)CC2)cc1	-4.9	23.3
